Laboratory results as given in PubChem BioAssay (NCI).
Compounds without any hit were thinned out: in the full panel of roughly 83,000, 20% have a hit.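 Each cell line was grown in a 96-well plate and treated with one concentration of compound for 48 hours. Values below 10 were considered active.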 Calls of active or inactive are those of the source.

Columns and labels:
Assay in all cases: NCI-60 one-dose screen, 48 h (100 = growth as untreated, 0 = no growth, -100 = all killed)
Conditions in all cases: 10 µM unless noted
NCI-H23 lung = tested on: NCI-H23 lung
NCI-H226 lung = tested on: NCI-H226 lung
NCI-H322M lung = tested on: NCI-H322M lung
HOP-62 NSCLC = tested on: HOP-62 NSCLC
NCI-H460 lung = tested on: NCI-H460 lung
HOP-92 NSCLC = tested on: HOP-92 NSCLC
NCI-H522 lung = tested on: NCI-H522 lung
A549/ATCC NSCLC = tested on: A549/ATCC NSCLC
786-0 renal = tested on: 786-0 renal
COLO 205 colon = tested on: COLO 205 colon
DU-145 prostate = tested on: DU-145 prostate
K-562 leukemia = tested on: K-562 leukemia
MALME-3M melanoma = tested on: MALME-3M melanoma
MDA-MB-231 breast = tested on: MDA-MB-231 breast
RXF 393 renal = tested on: RXF 393 renal
SF-268 CNS = tested on: SF-268 CNS
UACC-257 melanoma = tested on: UACC-257 melanoma
M14 melanoma = tested on: M14 melanoma
SF-295 CNS = tested on: SF-295 CNS
SF-539 CNS = tested on: SF-539 CNS

Measured: growth

CC12CC(=O)C3(SC#N)C(CCC4=CC(=O)CCC43C)C1CCC2=O (stereo not drawn)
active: NCI-H522 lung -3.58%
inactive: NCI-H23 lung 99.1% | NCI-H226 lung 94.1% | NCI-H322M lung 96% | HOP-62 NSCLC 106% | NCI-H460 lung 96.2% | HOP-92 NSCLC 90.7% | A549/ATCC NSCLC 107% | 786-0 renal 90% | COLO 205 colon 66% | DU-145 prostate 46.2% | K-562 leukemia 89% | MALME-3M melanoma 50.2% | MDA-MB-231 breast 100% | RXF 393 renal 56.5% | SF-268 CNS 101% | UACC-257 melanoma 75.9% | M14 melanoma 89%

Nc1nc([Se])c2ncn(C3OC(CO)C(O)C3O)c2n1 (stereo not drawn)
inactive: NCI-H23 lung 51% | NCI-H226 lung 78.5% | NCI-H322M lung 84.3% | HOP-62 NSCLC 12.3% | NCI-H460 lung 27.4% | HOP-92 NSCLC 43% | NCI-H522 lung 71.6% | A549/ATCC NSCLC 102% | 786-0 renal 29.4% | COLO 205 colon 124% | DU-145 prostate 39.9% | K-562 leukemia 21.7% | MALME-3M melanoma 69.3% | MDA-MB-231 breast 22% | SF-268 CNS 87% | SF-295 CNS 42.6% | SF-539 CNS 81% | UACC-257 melanoma 83.8% | M14 melanoma 40.6%

CCCCCC1(CCBr)C(=O)NC(=O)NC1=O
inactive: NCI-H23 lung 109% | NCI-H226 lung 104% | NCI-H322M lung 118% | HOP-62 NSCLC 107% | NCI-H460 lung 108% | HOP-92 NSCLC 85.1% | NCI-H522 lung 100% | A549/ATCC NSCLC 98.3% | 786-0 renal 95.9% | COLO 205 colon 110% | DU-145 prostate 109% | K-562 leukemia 94.1% | MALME-3M melanoma 108% | MDA-MB-231 breast 107% | RXF 393 renal 107% | SF-539 CNS 96.6% | UACC-257 melanoma 91% | M14 melanoma 112%

O=C1OCC2=C1C(c1ccccc1)c1cc3c(cc1N2)OCO3 (stereo not drawn)
inactive: NCI-H23 lung 16.1% | NCI-H322M lung 46.9% | HOP-62 NSCLC 15% | HOP-92 NSCLC 30.8% | A549/ATCC NSCLC 12.6% | 786-0 renal 15.9% | K-562 leukemia 14.5% | MALME-3M melanoma 58% | SF-268 CNS 10.4% | UACC-257 melanoma 35.2% | M14 melanoma 10%
active: NCI-H226 lung -9.94% | NCI-H460 lung 5.45% | NCI-H522 lung -40.3% | COLO 205 colon -65.7% | DU-145 prostate -36.2% | MDA-MB-231 breast -1.65% | SF-295 CNS 6.68% | SF-539 CNS 4.21%

O=C(Nc1ccc([As]=[As]c2ccc(NC(=O)c3ccccc3)cc2)cc1)c1ccccc1 (stereo not drawn)
active: NCI-H23 lung -71.3% | NCI-H226 lung -85.5% | NCI-H322M lung -76.8% | HOP-62 NSCLC -96.7% | NCI-H460 lung -30.5% | HOP-92 NSCLC -93.1% | NCI-H522 lung -75.9% | A549/ATCC NSCLC -63.2% | 786-0 renal -94.3% | COLO 205 colon -83.4% | DU-145 prostate -96% | K-562 leukemia -16.8% | MALME-3M melanoma -80.5% | RXF 393 renal -97.8% | SF-268 CNS -91.4% | SF-295 CNS -52.7% | SF-539 CNS -90.9% | UACC-257 melanoma -87% | M14 melanoma -89%

COC(=O)C1OC(Oc2ccc(N(CCCl)CCCl)cc2)C(OC(C)=O)C(OC(C)=O)C1OC(C)=O (stereo not drawn)
inactive: NCI-H23 lung 92.9% | NCI-H226 lung 96.7% | NCI-H322M lung 108% | HOP-62 NSCLC 94.4% | NCI-H460 lung 29.3% | HOP-92 NSCLC 78% | NCI-H522 lung 67.9% | A549/ATCC NSCLC 75.9% | 786-0 renal 75% | COLO 205 colon 95.3% | DU-145 prostate 104% | K-562 leukemia 94.6% | MALME-3M melanoma 96.1% | MDA-MB-231 breast 88.5% | SF-268 CNS 79.1% | SF-295 CNS 53.1% | SF-539 CNS 70.9% | UACC-257 melanoma 79.6% | M14 melanoma 102%

COC(=O)[C@@H](C)C[C@H](Cc1ccc(F)cc1)NC(=O)c1csc([C@@H](C[C@H](C(C)C)N(C)C(=O)[C@@H](NC(=O)[C@H]2CCCCN2C)C2CC2)OC(C)=O)n1
inactive: NCI-H23 lung 36% | NCI-H226 lung 43.2% | NCI-H322M lung 39.7% | HOP-62 NSCLC 12.2% | HOP-92 NSCLC 46.6% | A549/ATCC NSCLC 20.1% | 786-0 renal 13.5% | DU-145 prostate 13.1% | MALME-3M melanoma 55.2% | MDA-MB-231 breast 13.3% | SF-268 CNS 30.9%
active: NCI-H460 lung 7% | NCI-H522 lung -15.2% | COLO 205 colon -73.1% | K-562 leukemia 9.43% | SF-295 CNS 2.38% | SF-539 CNS -4.81% | M14 melanoma 1.41%

CCOC(=O)CCC(NC(=O)C(Cc1ccc(N(CCCl)CCCl)cc1)NC=O)C(=O)OCC (stereo not drawn)
inactive: NCI-H226 lung 57.5% | NCI-H322M lung 88% | HOP-62 NSCLC 113% | A549/ATCC NSCLC 61.8% | COLO 205 colon 111% | DU-145 prostate 36.3% | K-562 leukemia 35.6% | SF-295 CNS 21.5%
active: NCI-H23 lung 1.98% | NCI-H460 lung 8.71% | HOP-92 NSCLC -2.74% | NCI-H522 lung -67.6% | 786-0 renal -40.8% | MALME-3M melanoma -80.2% | RXF 393 renal -75.9% | SF-539 CNS -61.7% | UACC-257 melanoma -9.97% | M14 melanoma -62.9%
